Measurements from the supplement of paper PMC8253809.
Values joined by “and” are separate entries in the source; they are usually repeats but may differ in a detail not shown here. Equal values may be shown once.

Assays:
Assay in all cases: growth inhibition (% activity, log2 RLU normalised to DMSO / staurosporine); higher = more growth inhibition
Settings in all cases: 33 µM
DIPGX29 = test system: DIPGX29 (H3.3 K27M diffuse intrinsic pontine glioma line)
Summary of the method: (§1)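 In triplicate, pHGG cell lines and H9-derived neural stem cells were treated for 7 days at 37 °C, 5% CO2 with approved drugs at a single final concentration of about 33 μM, added by pin tool. CellTiter-Glo luminescence, after log2 transformation, was normalised on each plate to % activity between solvent and positive control wells. Growth inhibition is reported as the median across replicates.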

DIPGX37 = test system: DIPGX37 (H3.3 K27M diffuse intrinsic pontine glioma line)
Summary of the method: as §1

DIPGX7 = test system: DIPGX7 (H3.3 K27M diffuse intrinsic pontine glioma line)
Summary of the method: as §1

DIPGX9 = test system: DIPGX9 (diffuse intrinsic pontine glioma line)
Summary of the method: as §1

HGGX39 = test system: HGGX39 (paediatric high-grade glioma line)
Summary of the method: as §1

HGGX6 = test system: HGGX6 (H3.3 G34R paediatric high-grade glioma line)
Summary of the method: as §1

HNSC = test system: HNSC
Summary of the method: as §1

SUDIPGIV = test system: SUDIPGIV (diffuse intrinsic pontine glioma line)
Summary of the method: as §1

SUDIPGVI = test system: SUDIPGVI (diffuse intrinsic pontine glioma line)
Summary of the method: as §1

SUDIPGXIII = test system: SUDIPGXIII (diffuse intrinsic pontine glioma line)
Summary of the method: as §1

SMILES: C[C@H]1c2cccc(O)c2C(=O)C2=C(O)[C@]3(O)C(=O)C(C(N)=O)=C(O)[C@@H](N(C)C)[C@@H]3[C@@H](O)[C@@H]21
- growth inhibition (DIPGX29): 0.731%
- growth inhibition (DIPGX37): -0.495%
- growth inhibition (DIPGX7): 1.55%
- growth inhibition (DIPGX9): 1.62%
- growth inhibition (HGGX39): 6.11%
- growth inhibition (HGGX6): 0.474%
- growth inhibition (HNSC): 25.5%
- growth inhibition (SUDIPGIV): 10.2%
- growth inhibition (SUDIPGVI): -0.454%
- growth inhibition (SUDIPGXIII): -2.03%

SMILES: CCCCc1ncc(/C=C(\Cc2cccs2)C(=O)O)n1Cc1ccc(C(=O)O)cc1
- growth inhibition (DIPGX29): -0.827%
- growth inhibition (DIPGX37): 0.563%
- growth inhibition (DIPGX7): -1.23%
- growth inhibition (DIPGX9): -0.197%
- growth inhibition (HGGX39): 0.41%
- growth inhibition (HGGX6): 0.268%
- growth inhibition (HNSC): -1.62%
- growth inhibition (SUDIPGIV): -1.58%
- growth inhibition (SUDIPGVI): 0.0226%
- growth inhibition (SUDIPGXIII): -13.9%

SMILES: CCc1cc(C(N)=S)ccn1
- growth inhibition (DIPGX29): -2.89%
- growth inhibition (DIPGX37): -1.22%
- growth inhibition (DIPGX7): -0.907%
- growth inhibition (DIPGX9): -2.73%
- growth inhibition (HGGX39): -1.46%
- growth inhibition (HGGX6): -1.03%
- growth inhibition (HNSC): -5.37%
- growth inhibition (SUDIPGIV): -0.99%
- growth inhibition (SUDIPGVI): -3.57%
- growth inhibition (SUDIPGXIII): -0.39%

SMILES: CC(C)(C)NC(=O)[C@H]1CC[C@H]2[C@@H]3CC[C@H]4NC(=O)C=C[C@]4(C)[C@H]3CC[C@]12C
- growth inhibition (DIPGX29): 1.8%
- growth inhibition (DIPGX37): 1.06%
- growth inhibition (DIPGX7): 2.69%
- growth inhibition (DIPGX9): 0.827%
- growth inhibition (HGGX39): 2.11%
- growth inhibition (HGGX6): -0.348%
- growth inhibition (HNSC): 4.13%
- growth inhibition (SUDIPGIV): 0.54%
- growth inhibition (SUDIPGVI): 1.81%
- growth inhibition (SUDIPGXIII): 0.754%

SMILES: CN1CCC(=C2c3ccccc3CCc3cccnc32)CC1
- growth inhibition (DIPGX29): -2.68%
- growth inhibition (DIPGX37): 0.139%
- growth inhibition (DIPGX7): 0.133%
- growth inhibition (DIPGX9): -1.74%
- growth inhibition (HGGX39): -1.55%
- growth inhibition (HGGX6): -5.77%
- growth inhibition (HNSC): 24.2%
- growth inhibition (SUDIPGIV): -1.91%
- growth inhibition (SUDIPGVI): -8.64%
- growth inhibition (SUDIPGXIII): 1.19%

SMILES: Nc1ccn([C@@H]2O[C@H](CO)[C@@H](O)C2(F)F)c(=O)n1
- growth inhibition (DIPGX29): 16.7% and 17.4%
- growth inhibition (DIPGX37): 13.6% and 13%
- growth inhibition (DIPGX7): 16.9% and 16.6%
- growth inhibition (DIPGX9): 20.2%
- growth inhibition (HGGX39): 20.4% and 20%
- growth inhibition (HGGX6): 13.5% and 14.1%
- growth inhibition (HNSC): 52.4% and 59.5%
- growth inhibition (SUDIPGIV): 41.6% and 46%
- growth inhibition (SUDIPGVI): 4.24% and 4.14%
- growth inhibition (SUDIPGXIII): 9.89% and 11.3%

SMILES: CCCN[C@H]1CCc2nc(N)sc2C1
- growth inhibition (DIPGX29): -1.19% and -0.0554%
- growth inhibition (DIPGX37): -0.814% and -5.15%
- growth inhibition (DIPGX7): -0.691% and -0.331%
- growth inhibition (DIPGX9): -0.203% and -1.15%
- growth inhibition (HGGX39): -0.555% and -2.37%
- growth inhibition (HGGX6): 3.71% and 0.0769%
- growth inhibition (HNSC): -2.69% and 0.0733%
- growth inhibition (SUDIPGIV): -0.717% and -1.61%
- growth inhibition (SUDIPGVI): -0.616% and -4.53%
- growth inhibition (SUDIPGXIII): -6.77% and -0.361%

SMILES: CC(=O)CCCCn1c(=O)c2c(ncn2C)n(C)c1=O
- growth inhibition (DIPGX29): 0.465%
- growth inhibition (DIPGX37): 1.18%
- growth inhibition (DIPGX7): 0.88%
- growth inhibition (DIPGX9): 0.578%
- growth inhibition (HGGX39): 2.34%
- growth inhibition (HGGX6): 2%
- growth inhibition (HNSC): 1.61%
- growth inhibition (SUDIPGIV): -0.648%
- growth inhibition (SUDIPGVI): 2.85%
- growth inhibition (SUDIPGXIII): 0.487%

SMILES: CCN(CCCc1ccccc1)CCCc1ccccc1
- growth inhibition (DIPGX29): 2.04%
- growth inhibition (DIPGX37): 0.545%
- growth inhibition (DIPGX7): 5.69%
- growth inhibition (DIPGX9): 0.438%
- growth inhibition (HGGX39): 7.1%
- growth inhibition (HGGX6): 5.46%
- growth inhibition (HNSC): 4.87%
- growth inhibition (SUDIPGIV): 0.248%
- growth inhibition (SUDIPGVI): -1.23%
- growth inhibition (SUDIPGXIII): -0.1%

SMILES: Cc1ccccc1C(=O)Nc1ccc(C(=O)N2CCCC(O)c3cc(Cl)ccc32)c(C)c1 (stereo not given)
- growth inhibition (DIPGX29): 1.7%
- growth inhibition (DIPGX37): 2.36%
- growth inhibition (DIPGX7): 1.66%
- growth inhibition (DIPGX9): 1.96%
- growth inhibition (HGGX39): 5.63%
- growth inhibition (HGGX6): 2.91%
- growth inhibition (HNSC): 3.21%
- growth inhibition (SUDIPGIV): 2.35%
- growth inhibition (SUDIPGVI): 3.58%
- growth inhibition (SUDIPGXIII): 0.514%

SMILES: COc1cc2c(cc1Cc1cccc(Cl)c1F)c(=O)c(C(=O)O)cn2[C@H](CO)C(C)C
- growth inhibition (DIPGX29): 1.03%
- growth inhibition (DIPGX37): 1.4%
- growth inhibition (DIPGX7): 3.52%
- growth inhibition (DIPGX9): 3.93%
- growth inhibition (HGGX39): 4.45%
- growth inhibition (HGGX6): 0.0329%
- growth inhibition (HNSC): 19.8%
- growth inhibition (SUDIPGIV): 9.68%
- growth inhibition (SUDIPGVI): 1.61%
- growth inhibition (SUDIPGXIII): 5.02%

SMILES: C[C@]12CC[C@@H]3c4ccc(O)cc4CC[C@H]3[C@@H]1C[C@@H](O)[C@@H]2O
- growth inhibition (DIPGX29): -2.64%
- growth inhibition (DIPGX37): -2.04%
- growth inhibition (DIPGX7): -1.85%
- growth inhibition (DIPGX9): -3.27%
- growth inhibition (HGGX39): -3.05%
- growth inhibition (HGGX6): -3.15%
- growth inhibition (HNSC): 1.55%
- growth inhibition (SUDIPGIV): -0.339%
- growth inhibition (SUDIPGVI): -10.4%
- growth inhibition (SUDIPGXIII): 1.55%

SMILES: Cc1ccc(N(CC2=NCCN2)c2cccc(O)c2)cc1
- growth inhibition (DIPGX29): -5.09%
- growth inhibition (DIPGX37): -4.29%
- growth inhibition (DIPGX7): -2.56%
- growth inhibition (DIPGX9): -2.27%
- growth inhibition (HGGX39): -2.42%
- growth inhibition (HGGX6): -3.2%
- growth inhibition (HNSC): 1.6%
- growth inhibition (SUDIPGIV): -4.67%
- growth inhibition (SUDIPGVI): -4.28%
- growth inhibition (SUDIPGXIII): -1.14%

SMILES: C[C@@H]1[C@H](O)[C@@H](C)/C=C/C=C/C=C/C=C/C=C/C=C/C=C/[C@H](O[C@@H]2O[C@H](C)[C@@H](O)[C@H](N)[C@@H]2O)C[C@@H]2O[C@](O)(C[C@@H](O)C[C@@H](O)[C@H](O)CC[C@@H](O)C[C@@H](O)CC(=O)O[C@H]1C)C[C@H](O)[C@H]2C(=O)O
- growth inhibition (DIPGX29): 1.5%
- growth inhibition (DIPGX37): 0.689%
- growth inhibition (DIPGX7): 0.985%
- growth inhibition (DIPGX9): 2.51%
- growth inhibition (HGGX39): 1.45%
- growth inhibition (HGGX6): 3.13%
- growth inhibition (HNSC): 2.79%
- growth inhibition (SUDIPGIV): -0.529%
- growth inhibition (SUDIPGVI): 0.154%
- growth inhibition (SUDIPGXIII): 1.88%

SMILES: C=C1CCC(O)CC1=CC=C1CCCC2(C)C1CCC2C(C)CCCC(C)(C)O (stereo not given)
- growth inhibition (DIPGX29): -0.0142%
- growth inhibition (DIPGX37): 2.58%
- growth inhibition (DIPGX7): 3.34%
- growth inhibition (DIPGX9): -0.221%
- growth inhibition (HGGX39): 3.14%
- growth inhibition (HGGX6): 0.603%
- growth inhibition (HNSC): -1.74%
- growth inhibition (SUDIPGIV): 3.43%
- growth inhibition (SUDIPGVI): -3.1%
- growth inhibition (SUDIPGXIII): -0.781%

SMILES: CN(C/C=C/c1ccccc1)Cc1cccc2ccccc12
- growth inhibition (DIPGX29): 1.23%
- growth inhibition (DIPGX37): -0.956%
- growth inhibition (DIPGX7): -0.0716%
- growth inhibition (DIPGX9): 1.9%
- growth inhibition (HGGX39): 1.84%
- growth inhibition (HGGX6): 2.12%
- growth inhibition (HNSC): -1.49%
- growth inhibition (SUDIPGIV): 0.156%
- growth inhibition (SUDIPGVI): 1.27%
- growth inhibition (SUDIPGXIII): 0.316%

SMILES: CN1CC(=O)NC1=N
- growth inhibition (DIPGX29): 1.19%
- growth inhibition (DIPGX37): -0.026%
- growth inhibition (DIPGX7): 4.55%
- growth inhibition (DIPGX9): 2.89%
- growth inhibition (HGGX39): 6.17%
- growth inhibition (HGGX6): 2.06%
- growth inhibition (HNSC): 10.1%
- growth inhibition (SUDIPGIV): 2.65%
- growth inhibition (SUDIPGVI): 3.88%
- growth inhibition (SUDIPGXIII): 1.35%

SMILES: CCOC(=O)n1ccn(C)c1=S
- growth inhibition (DIPGX29): 1.7%
- growth inhibition (DIPGX37): 2.04%
- growth inhibition (DIPGX7): 0.732%
- growth inhibition (DIPGX9): 1.21%
- growth inhibition (HGGX39): 0.889%
- growth inhibition (HGGX6): 2.62%
- growth inhibition (HNSC): 0.384%
- growth inhibition (SUDIPGIV): -0.192%
- growth inhibition (SUDIPGVI): 2.2%
- growth inhibition (SUDIPGXIII): -16.1%

SMILES: CCNC(=O)CCC/C=C\C[C@@H]1[C@@H](/C=C/[C@@H](O)CCc2ccccc2)[C@H](O)C[C@@H]1O
- growth inhibition (DIPGX29): 0.795%
- growth inhibition (DIPGX37): 0.309%
- growth inhibition (DIPGX7): 1.77%
- growth inhibition (DIPGX9): 0.624%
- growth inhibition (HGGX39): 3.66%
- growth inhibition (HGGX6): 1.1%
- growth inhibition (HNSC): 1.72%
- growth inhibition (SUDIPGIV): 0.456%
- growth inhibition (SUDIPGVI): 0.646%
- growth inhibition (SUDIPGXIII): -0.283%

SMILES: CC(C)Cc1ccc(C(C)C(=O)O)cc1 (stereo not given)
- growth inhibition (DIPGX29): 0.835% and -0.392%
- growth inhibition (DIPGX37): 2.64% and 0.0742%
- growth inhibition (DIPGX7): 2.15% and 0.0236%
- growth inhibition (DIPGX9): 1.07% and 0.0197%
- growth inhibition (HGGX39): 2.25% and -0.715%
- growth inhibition (HGGX6): 1.92% and 1.49%
- growth inhibition (HNSC): -0.67% and 0.218%
- growth inhibition (SUDIPGIV): -1.49% and -4.48%
- growth inhibition (SUDIPGVI): 2.09% and 0.812%
- growth inhibition (SUDIPGXIII): -0.0501% and 0.956%

SMILES: CCOc1cc(CC(=O)N[C@@H](CC(C)C)c2ccccc2N2CCCCC2)ccc1C(=O)O
- growth inhibition (DIPGX29): 0.598%
- growth inhibition (DIPGX37): -0.0763%
- growth inhibition (DIPGX7): 1.67%
- growth inhibition (DIPGX9): -0.0677%
- growth inhibition (HGGX39): 0.171%
- growth inhibition (HGGX6): -1.18%
- growth inhibition (HNSC): -2.28%
- growth inhibition (SUDIPGIV): -0.496%
- growth inhibition (SUDIPGVI): -6.9%
- growth inhibition (SUDIPGXIII): -1.55%
